These results are taken from PubChem BioAssay (NCI).

The panel holds about 79,000 compounds, 15% with a hit somewhere; the sample as a whole holds those more often. Unmarked numbers belong to inactive results. Rule as the data show it: active = growth inhibition above about 70%; inactive = the rest. Where a SMILES comes first, the peptide text is derived from it. The star is where a group is joined. Cbz = O=C(OCc1ccccc1)*

The first experiment in a line: NCI Yeast Anticancer Drug Screen. Data for the cln2 rad14 strain (AID 165).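 Also: 0% = growth equal to vehicle treated cultures.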 Particulars: S. cerevisiae cln2 rad14 strain, at 50.0 µM, hits give high values. The procedure, abridged: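 Relative to vehicle controls, growth inhibition of compound-treated cln2 rad14 yeast was recorded.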
With `COC(=O)c1c[nH]c(C=O)c1C`, the growth inhibition was -67.8%.
In the case of `O=C(N/N=C/c1ccc(Cl)cc1Cl)c1cccc([N+](=O)[O-])c1`, the growth inhibition is -6.95%.
Consider `CCOC(=O)C(C#N)=C1c2ccccc2Oc2ccccc21`, for which the growth inhibition was -46%.
In the case of `NC1c2ccccc2CCc2ccccc21`, the growth inhibition was 3.55%.
The same measure, in the same setting: for `Clc1ccc(CCn2cncn2)cc1` the value was -11.7%.
On the same count and under the same terms, next, `O=C(Nc1ncnc2c1ncn2C1OC(COC(=O)c2ccccc2)C(OC(=O)c2ccccc2)C1OC(=O)c1ccccc1)c1ccccc1` (stereo not drawn): 10.8%.
On to `COc1ccc(CC2OC(C)CC(C)(C)O2)cc1` (stereo not drawn), for which the growth inhibition is -55.8%.
Take `CSc1nc2nc[nH]c(=O)c2[nH]1`: the growth inhibition was -14.1%.

Another experiment is described as follows: NCI Yeast Anticancer Drug Screen. Data for the bub3 strain (AID 167). As to conditions: S. cerevisiae bub3 mutant strain, at 50.0 µM, hits give high values. The procedure, abridged:
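Inhibition values come from growth of compound-treated mutant yeast normalised to vehicle-treated controls.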
As to `CC(C)(CS(C)(=O)=O)C(=O)O`, the growth inhibition was -2.05%.
`COC(=O)C(CO)NC(=O)C(CO)NC(=O)OCc1ccccc1` (stereo not drawn) (Cbz-Ser-Ser-OMe; configuration not given here): the growth inhibition is -10%.
Consider `O=C1O/C(=C(\Br)c2ccc([N+](=O)[O-])cc2)c2ccccc21`, for which the growth inhibition is -5.9%.
As for `CC(=O)OCC1OC(n2c(-c3ccc(C)cc3)cc(-c3ccccc3)c(C#N)c2=S)C(OC(C)=O)C(OC(C)=O)C1OC(C)=O` (stereo not drawn), the growth inhibition is 27.9%.
As to `Cc1ccc(C(=O)/C=C/c2ccc(N(C)C)cc2)cc1`, the growth inhibition is 29.4%.
For `Clc1cc(Cl)c(Cl)c(Cl)c1Cl`, the growth inhibition is -2.7%.
Consider `Cc1c(-c2ccccc2)[nH]c2ccc(Cl)cc2c1=O`, for which the growth inhibition is -5.1%.
Consider `CN(C)C(=O)C(c1ccccc1)P(=O)(c1ccccc1)c1ccccc1` (stereo not drawn), for which the growth inhibition was -21.2%.
For `O=[N+]([O-])c1ccc(SC2=NCCCN2C2CCCCC2)c(Cl)c1`, the growth inhibition is 12.6%.
Turning to `C/C(=N\NC(=O)C1CCCO1)c1cccc2ccccc12` (stereo not drawn), the growth inhibition was 3.9%.
The same measure, in the same setting: next, `COc1ccc(Sc2cccc(Cl)c2)c(C(=O)O)c1`: -0.55%; `NC(=S)N/N=C\C(CC(O)C(O)CO)=N\NC(N)=S` (stereo not drawn): 12.4%; `COC(=O)/C=C1/CC[C@H]2[C@@H]3CCC4=CC(=O)CC[C@]4(C)[C@H]3C(=O)C[C@]12C`: 14.2%.
Take `CCCCCCC1N(C(C#N)c2ccccc2)CCCN1C(C#N)c1ccccc1` (stereo not drawn): the growth inhibition is 2.4%.
With `CC(C)(C)n1nnnc1N`, the growth inhibition is 11.1%.
For `C/C(=N/O)c1ccc(O)cc1O`, the growth inhibition is 5.15%.
As for `CC(=O)OC1CC23CCC(=O)C2(CC3)C1` (stereo not drawn), the growth inhibition was 8.3%.
In the case of `N#Cc1c(C(F)(F)F)cc(-c2cccs2)nc1SC(C(=O)Nc1c(F)cccc1F)c1ccccc1` (stereo not drawn), the growth inhibition is 15%.
Consider `NC(=S)c1ccc[n+](Cc2c(Cl)cccc2Cl)c1`, for which the growth inhibition was -0.15%.
For `O=C1CC(c2ccccc2)NCN1` (stereo not drawn), the growth inhibition is -2.4%.
Same read-out and setting: for `O=C(C[n+]1cc(Br)cc(Br)c1)c1ccc(Br)cc1` the value was -4.95%.
Same read-out and setting: next, `COc1ccccc1C(OC)c1ccccc1C(=O)O` (stereo not drawn): -4.7%; `COc1cc(C(C)Cl)ccc1OC(=O)c1ccccc1` (stereo not drawn): 12.2%.
On to `N=C(c1ccc2ccccc2c1)c1ccccc1Cc1ccccc1`, for which the growth inhibition was 9.35%.
For the compound `COc1cc([C@@H]2C3C(=O)c4ccccc4C3[C@@H](c3cc(OC)c(OC)c(OC)c3)C23Cc2ccccc2C3=O)cc(OC)c1OC` (stereo partly drawn), the growth inhibition was 23.4%.
As for `CC(C)n1nnnc1-c1ccccc1`, the growth inhibition was -3.1%.
Take `NC1NC(=O)C(CCCOc2ccc([N+](=O)[O-])cc2)C(c2ccccc2)N1` (stereo not drawn): the growth inhibition is 21.8%.
On to `N#C/C(=C\c1ccco1)c1ccc([N+](=O)[O-])cc1`, for which the growth inhibition is 42.3%.
For `COc1cc2c(cc1O)CN1Cc3c(ccc(OC)c3O)C2C1` (stereo not drawn), the growth inhibition is -11.5%.
Regarding `CCCCC1(CO)NC(=O)NC1=O` (stereo not drawn), the growth inhibition was 2.75%.
Consider `c1ccc(-c2cc(-c3ccccc3)c3ccc4c(-c5ccccc5)cc(-c5ccccc5)c5ccc2c3c54)cc1`, for which the growth inhibition was -18.9%.
As for `CN(C(=O)Sc1ccc([N+](=O)[O-])cc1)c1ccc([N+](=O)[O-])cc1`, the growth inhibition is 31.4%.
On the same count and under the same terms, for `COC(=O)c1c[nH]c(C=O)c1C` the value was 8.3%; for `O=C(N/N=C/c1ccc(Cl)cc1Cl)c1cccc([N+](=O)[O-])c1`, 2.3%; for `CCOC(=O)C(C#N)=C1c2ccccc2Oc2ccccc21`, 6.95%.
For the compound `NC1c2ccccc2CCc2ccccc21`, the growth inhibition is 6.8%.
For `Clc1ccc(CCn2cncn2)cc1`, the growth inhibition is -22.6%.
On the same count and under the same terms, for `O=C(Nc1ncnc2c1ncn2C1OC(COC(=O)c2ccccc2)C(OC(=O)c2ccccc2)C1OC(=O)c1ccccc1)c1ccccc1` (stereo not drawn) the value was 4.05%.
Turning to `COc1ccc(CC2OC(C)CC(C)(C)O2)cc1` (stereo not drawn), the growth inhibition was -4.5%.
On the same count and under the same terms, for `CSc1nc2nc[nH]c(=O)c2[nH]1` the value was -5.35%.

The next experiment in a line: NCI Yeast Anticancer Drug Screen. Data for the mlh1 rad18 strain (AID 175). As to conditions: S. cerevisiae mlh1 rad18 strain growth inhibition; at 50.0 µM; hits give high values. The procedure, abridged: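 Test agents were incubated with a yeast strain of defined genotype (DNA damage repair defect). Inhibition of growth was derived by comparison with vehicle-exposed cultures.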
`CC(C)(CS(C)(=O)=O)C(=O)O`: the growth inhibition is 4.65%.
Take `COC(=O)C(CO)NC(=O)C(CO)NC(=O)OCc1ccccc1` (stereo not drawn) (Cbz-Ser-Ser-OMe; configuration not given here): the growth inhibition was -16.4%.
On to `O=C1O/C(=C(\Br)c2ccc([N+](=O)[O-])cc2)c2ccccc21`, for which the growth inhibition was 1.05%.
With `CC(=O)OCC1OC(n2c(-c3ccc(C)cc3)cc(-c3ccccc3)c(C#N)c2=S)C(OC(C)=O)C(OC(C)=O)C1OC(C)=O` (stereo not drawn), the growth inhibition was 27.8%.
Take `Cc1ccc(C(=O)/C=C/c2ccc(N(C)C)cc2)cc1`: the growth inhibition was 43.8%.
On to `Clc1cc(Cl)c(Cl)c(Cl)c1Cl`, for which the growth inhibition was 13.9%.
For the compound `Cc1c(-c2ccccc2)[nH]c2ccc(Cl)cc2c1=O`, the growth inhibition was 6.25%.
With `CN(C)C(=O)C(c1ccccc1)P(=O)(c1ccccc1)c1ccccc1` (stereo not drawn), the growth inhibition is -5.25%.
`O=[N+]([O-])c1ccc(SC2=NCCCN2C2CCCCC2)c(Cl)c1`: the growth inhibition was -9%.
For the compound `C/C(=N\NC(=O)C1CCCO1)c1cccc2ccccc12` (stereo not drawn), the growth inhibition was 3.55%.
Turning to `COc1ccc(Sc2cccc(Cl)c2)c(C(=O)O)c1`, the growth inhibition was 6.5%.
Consider `NC(=S)N/N=C\C(CC(O)C(O)CO)=N\NC(N)=S` (stereo not drawn), for which the growth inhibition was 10.2%.
Take `COC(=O)/C=C1/CC[C@H]2[C@@H]3CCC4=CC(=O)CC[C@]4(C)[C@H]3C(=O)C[C@]12C`: the growth inhibition is 33.2%.
For `CCCCCCC1N(C(C#N)c2ccccc2)CCCN1C(C#N)c1ccccc1` (stereo not drawn), the growth inhibition is 36.4%.
Take `CC(C)(C)n1nnnc1N`: the growth inhibition was -20.9%.
On to `C/C(=N/O)c1ccc(O)cc1O`, for which the growth inhibition was 13.8%.
As to `CC(=O)OC1CC23CCC(=O)C2(CC3)C1` (stereo not drawn), the growth inhibition is -11%.
As to `N#Cc1c(C(F)(F)F)cc(-c2cccs2)nc1SC(C(=O)Nc1c(F)cccc1F)c1ccccc1` (stereo not drawn), the growth inhibition is 25.9%.
Turning to `NC(=S)c1ccc[n+](Cc2c(Cl)cccc2Cl)c1`, the growth inhibition is -4.4%.
Same read-out and setting: next, `O=C1CC(c2ccccc2)NCN1` (stereo not drawn): 8.3%; `O=C(C[n+]1cc(Br)cc(Br)c1)c1ccc(Br)cc1`: 37.9%.
With `COc1ccccc1C(OC)c1ccccc1C(=O)O` (stereo not drawn), the growth inhibition is -16.1%.
For `COc1cc(C(C)Cl)ccc1OC(=O)c1ccccc1` (stereo not drawn), the growth inhibition is 4.5%.
For `N=C(c1ccc2ccccc2c1)c1ccccc1Cc1ccccc1`, the growth inhibition was 24.2%.
On to `COc1cc([C@@H]2C3C(=O)c4ccccc4C3[C@@H](c3cc(OC)c(OC)c(OC)c3)C23Cc2ccccc2C3=O)cc(OC)c1OC` (stereo partly drawn), for which the growth inhibition was 16%.
Still for that read-out and setting: next, `CC(C)n1nnnc1-c1ccccc1`: 1.15%; `NC1NC(=O)C(CCCOc2ccc([N+](=O)[O-])cc2)C(c2ccccc2)N1` (stereo not drawn): 10.4%; `N#C/C(=C\c1ccco1)c1ccc([N+](=O)[O-])cc1`: 14.3%.
Consider `COc1cc2c(cc1O)CN1Cc3c(ccc(OC)c3O)C2C1` (stereo not drawn), for which the growth inhibition is 0.65%.
In the case of `CCCCC1(CO)NC(=O)NC1=O` (stereo not drawn), the growth inhibition is -1.4%.
Take `c1ccc(-c2cc(-c3ccccc3)c3ccc4c(-c5ccccc5)cc(-c5ccccc5)c5ccc2c3c54)cc1`: the growth inhibition was -26.2%.
As to `CN(C(=O)Sc1ccc([N+](=O)[O-])cc1)c1ccc([N+](=O)[O-])cc1`, the growth inhibition is 21.3%.
`COC(=O)c1c[nH]c(C=O)c1C`: the growth inhibition was 8.8%.
Turning to `O=C(N/N=C/c1ccc(Cl)cc1Cl)c1cccc([N+](=O)[O-])c1`, the growth inhibition is 24.4%.
Same read-out and setting: for `CCOC(=O)C(C#N)=C1c2ccccc2Oc2ccccc21` the value was -1.15%.
For the compound `NC1c2ccccc2CCc2ccccc21`, the growth inhibition was 6.8%.
With `Clc1ccc(CCn2cncn2)cc1`, the growth inhibition was -18.8%.
The same measure, in the same setting: for `O=C(Nc1ncnc2c1ncn2C1OC(COC(=O)c2ccccc2)C(OC(=O)c2ccccc2)C1OC(=O)c1ccccc1)c1ccccc1` (stereo not drawn) the value was 34.6%; for `COc1ccc(CC2OC(C)CC(C)(C)O2)cc1` (stereo not drawn), 37.2%; for `CSc1nc2nc[nH]c(=O)c2[nH]1`, -2.5%.
